CYP2C19 activ: increases human CYP2C19 enzyme activity; recombinant CYP2C19, luciferin-H EGE luminescence; hits give high values; 0 = fully inhibited enzyme, 1 = untreated enzyme; activation factor at 5 µM; 96,000 tested, under 10 active; AID 1025;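 active means activation factor of at least 2 at 5 µM in the primary screen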
Target sequence (P33261 whole entry, looked up): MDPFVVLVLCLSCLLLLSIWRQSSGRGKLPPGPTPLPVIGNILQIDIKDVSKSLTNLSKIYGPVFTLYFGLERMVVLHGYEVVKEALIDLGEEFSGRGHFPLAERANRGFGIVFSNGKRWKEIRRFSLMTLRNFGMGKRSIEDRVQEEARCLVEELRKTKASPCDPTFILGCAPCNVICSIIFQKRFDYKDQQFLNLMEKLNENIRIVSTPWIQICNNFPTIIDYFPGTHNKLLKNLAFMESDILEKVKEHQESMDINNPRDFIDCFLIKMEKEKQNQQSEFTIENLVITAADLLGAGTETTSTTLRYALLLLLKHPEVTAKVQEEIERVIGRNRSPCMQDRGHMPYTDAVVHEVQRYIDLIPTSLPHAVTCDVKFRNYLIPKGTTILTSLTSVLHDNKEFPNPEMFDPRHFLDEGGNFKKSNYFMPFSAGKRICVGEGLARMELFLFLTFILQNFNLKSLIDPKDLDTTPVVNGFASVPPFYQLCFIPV
CYP2C19 inhib: blocks human cytochrome P450 2C19. P33261. CYP2C19 Supersomes, luciferin-H EGE luminescence, 30 min. inhibition, % at 5 µM. actives 21% (n = 96,000). AID 778;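 active means CYP2C19 inhibition above a set limit at 5 µM in the primary screen, cut at about 50% in these data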
Measles CPE: protection of cells from measles virus | Measles virus-infected cells, CPE protection, absorbance | protection (pct of control), % at 4 µM | actives 1.5% (n = 140,000) | AID 841; in the data active means protection mostly above about 24%, no sharp cut-off; inactive means mostly below about 26%
CYP2C9 act: increases human cytochrome P450 2C9 activity | P11712 | recombinant CYP2C9, luciferin-H conversion, luminescence; hits give high values; factor 1 = untreated enzyme, 0 = blocked | activation factor at 5 µM | actives 1.4% (n = 96,000) | AID 1024;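 active means activation factor of 2 or more for CYP2C9 at a 5 µM dose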
CYP2C9 inhib: inhibitors of human CYP2C9; CYP2C9 Supersomes, luciferin-H conversion, luminescence; actives 20% (n = 96,000); inhibition, % at 5 µM;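 active means blocking of liver enzyme CYP2C9 beyond about 50% at 5 µM, limit read from the data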
Each line names hits and unclear results; the compound was inactive in the other large screens; ! = repeats disagree. This is a sample that favours compounds with a hit; in the whole collection about 22% have one here.

Cc1c(NC(=O)CSc2ccccn2)c(=O)n(-c2ccccc2)n1C	none
O=C(Nc1c(-c2ccccc2)nc2sccn12)c1ccccc1	CYP2C19 inhib 79, CYP2C9 inhib 74
O=C(Oc1cccc2c(O)cccc12)c1ccccc1	CYP2C19 inhib 84, CYP2C9 inhib 73
CC(=O)c1ccc2c(c1)N(C)c1ccccc1S2	none (no result: CYP2C19 activ, CYP2C19 inhib, CYP2C9 act, CYP2C9 inhib)
CC1(C)CC(=O)C2=C(C1)N(c1ccccc1C#N)C(N)=C(C#N)C2c1cccs1 (stereo not drawn)	CYP2C9 inhib 71
COC(=O)c1ccc(NC(=S)NC2CCCCC2C)cc1 (stereo not drawn)	none (no result: CYP2C19 activ, CYP2C19 inhib, CYP2C9 act, CYP2C9 inhib)
Cc1ccc2[nH]c(=O)c(CN(CCO)C(=O)NCc3ccccc3)cc2c1	none
O=C(Nc1ccc2c(c1)OCO2)c1noc2c1CCCCC2	CYP2C9 inhib 89
CCCCC1CC(C)(C(=O)CSc2nc3ccccc3s2)OC1=O (stereo not drawn)	CYP2C9 inhib 78
O=C(O)c1nc(N2CCOCC2)nc(N2CCOCC2)n1	none (no result: CYP2C19 activ, CYP2C19 inhib, CYP2C9 act, CYP2C9 inhib)
O=C(Nc1ccc2c(c1)OCO2)Oc1ccccc1	CYP2C19 inhib 62
O=S(Cc1cc(Oc2ccccc2)nc(-c2ccccc2)n1)c1ccccc1 (stereo not drawn)	CYP2C19 inhib 84, CYP2C9 inhib 78
O=C(COc1ccccc1)Nc1sc2c(c1C(=O)NCc1cccnc1)CCCC2	CYP2C9 inhib 96
Cc1c(C(=O)Nc2ccc(F)cc2)oc2ccc(S(=O)(=O)N3CCC4(CC3)OCCO4)cc12	none
O=C(O)c1sccc1SCc1ccc(Cl)cc1Cl	CYP2C9 inhib 54
CCOC(=O)c1cnc(-c2ccccc2)[nH]c1=O	CYP2C9 inhib 55
Cc1c(C(=O)NCc2ccccc2)oc2c1C(=O)CCC2	none (no result: CYP2C19 activ, CYP2C19 inhib, CYP2C9 act, CYP2C9 inhib)
Cc1ccc(N2C(=O)c3ccccc3C2Nc2ccc(S(=O)(=O)N3CCCCC3)cc2)nc1 (stereo not drawn)	none
Cc1cccc2cc(COC(=O)C(C)(C)C)c(=O)[nH]c12	none
CC(C)(C)NCCCCOc1ccc(F)cc1	none
COC(=O)c1[nH]c2ccc(Br)cc2c1NC(=O)CN1CCCc2ccccc21	CYP2C9 inhib 88
Cc1ccc(NC(=O)CSc2nnc(C3CCCCC3)n2N)cc1F	CYP2C19 inhib 85, CYP2C9 inhib 72
O=C(OCC(=O)N1CCOCC1)c1ccccc1Cc1ccccc1	none (no result: CYP2C19 activ, CYP2C19 inhib, CYP2C9 act, CYP2C9 inhib)
COc1ccc(-c2cc(C(=O)N/N=C/c3ccc4c(c3)OCO4)c3ccccc3n2)c(OC)c1	CYP2C19 inhib 66, CYP2C9 inhib 88
O=C(c1ccc(F)cc1F)N1CCN(c2ncccn2)CC1	none
C/C(=N\NS(=O)(=O)c1ccc(Cl)c([N+](=O)[O-])c1)c1ccc(C)o1	CYP2C19 inhib 83, CYP2C9 inhib 88
O=C(c1cccc(OC(F)F)c1)N1CCN(c2ncccn2)CC1	CYP2C9 inhib 68
CCCCc1ccc(NC(=O)CSC2=C(C#N)C(c3ccco3)C3=C(CCCC3=O)N2)cc1 (stereo not drawn)	CYP2C19 inhib 75.5, CYP2C9 inhib 91.8
Cc1[nH]nc(-c2ccc(OCc3cnn(-c4ccccc4)c3)c(C)c2O)c1Oc1ccccc1	none
CNC(=O)COC(=O)/C=C/c1c(C)nn(-c2ccccc2)c1C	none (no result: CYP2C19 activ, CYP2C19 inhib, CYP2C9 act, CYP2C9 inhib)
CCOC(=O)c1cc2occc2n1CC(=O)N1CCCc2ccccc21	CYP2C19 inhib 96, CYP2C9 inhib 87
COc1ccccc1CNC(=O)COC(=O)c1ccc(S(=O)(=O)N2CCCC2)cc1	none
CCSCCOC(=O)C1=C(C)N(C)C(=O)NC1c1cc(OC)ccc1OC (stereo not drawn)	CYP2C19 inhib 93, CYP2C9 inhib 79
Cc1cc(C(=O)Nc2ccc(N3CCCC3)c(Cl)c2)ccc1[N+](=O)[O-]	none (no result: CYP2C19 activ, CYP2C19 inhib, CYP2C9 act, CYP2C9 inhib)
O=C(N/N=C/c1cccn1-c1ccc([N+](=O)[O-])cc1)C(O)c1ccccc1 (stereo not drawn)	none
Cc1ccc(N2C=Nc3ccc(C)c4nc(C)cc2c34)cc1	CYP2C19 inhib 68.1, CYP2C9 inhib 86.4
CC1CCCN(C(=O)Cc2ccc(F)cc2)C1 (stereo not drawn)	CYP2C19 inhib 73
CCOC(=O)NC(Nc1ccc(C)cn1)(C(F)(F)F)C(F)(F)F	none
CCC(c1ccccc1)c1nc(-c2cccnc2)no1 (stereo not drawn)	none (no result: CYP2C19 activ, CYP2C19 inhib, CYP2C9 act, CYP2C9 inhib)
CCOc1ccc(C(C)=O)cc1CSc1nnc(-c2ccoc2C)n1N	CYP2C19 inhib 85.8, CYP2C9 inhib 73.7
O=c1c2ccccc2nc(SCc2cn3ccsc3n2)n1-c1ccccc1	CYP2C19 inhib 84, CYP2C9 inhib 94
Cc1cccc(NC(=O)CN2C(=O)COc3ccc(Cl)cc32)c1	CYP2C19 inhib 71.9
Cc1cc(=O)[nH]c(SCC(=O)Nc2ccc(S(=O)(=O)N3CCCCC3)cc2)n1	CYP2C9 inhib 80
CCOC(=O)c1ccc(NS(=O)(=O)c2cc(-c3nnnn3C(C)C)ccc2OC)cc1	CYP2C19 inhib 90.5, CYP2C9 inhib 91.3
COc1cc(S(=O)(=O)Nc2ccccn2)ccc1F	CYP2C9 act 2.1
CCOc1ccc(CCNC(=O)C2CCN(S(=O)(=O)CC)CC2)cc1OCC	none
O=c1c(F)cn(C2CCCO2)c(=O)n1Cc1c(Cl)cccc1Cl (stereo not drawn)	CYP2C19 inhib 66.1
Cc1nnc(OCc2nc3ccccc3n2C)c2ccccc12	CYP2C9 inhib 59
O=C(CSc1nc2ccc(Cl)cc2[nH]1)c1ccc2c(c1)OCO2	CYP2C9 inhib 66 (no result: Measles CPE)
COc1ccc(N2C(N)=C(C#N)C(c3cccnc3)C3=C2CC(C)(C)CC3=O)cc1 (stereo not drawn)	CYP2C9 inhib 56
O=C(CSc1cccs1)Nc1cccc2ccccc12	none (no result: CYP2C19 activ, CYP2C19 inhib, CYP2C9 act, CYP2C9 inhib)
CCOc1ccc(CNC(=O)NS(=O)(=O)c2ccc(OC)cc2)cc1	none
CCOc1ccc(Nc2nc(Cc3nnc(SCC(N)=O)o3)cs2)cc1	none
Clc1ccccc1OCc1nn2c(-c3ccncc3)nnc2s1	CYP2C19 inhib 100, CYP2C9 inhib 80
CCc1ccc(NC(=S)Nc2ccc3cn[nH]c3c2)cc1	none (no result: CYP2C19 activ, CYP2C19 inhib, CYP2C9 act, CYP2C9 inhib)
Cn1c(C(=O)N2COCC2(C)C)cc2c(=O)n3ccccc3nc21	Measles CPE 22
c1ccc2c(Cn3ccnc3)c[nH]c2c1	CYP2C19 inhib 86, CYP2C9 inhib 84
CCOC(=O)C(NC(=O)NCc1ccc(F)cc1)(OCC)C(F)(F)F (stereo not drawn)	none (no result: CYP2C19 activ, CYP2C19 inhib, CYP2C9 act, CYP2C9 inhib)
CC1(C)Cc2ccccc2C(NNC(=O)c2cccnc2)=N1	none (no result: CYP2C19 activ, CYP2C19 inhib, CYP2C9 act, CYP2C9 inhib)
O=C(CCC(=O)Nc1ccccc1)NNC(=O)c1cccs1	none
Cn1c(C(=O)N2CCN(Cc3ccc4c(c3)OCO4)CC2)cc2sccc21	CYP2C19 inhib 70
COc1ccc(CC(=O)NC(=S)Nc2ccc(S(=O)(=O)NC(C)(C)C)cc2)cc1	none
CCCSC1=C(C#N)C(c2ccccc2OCC)CC(=O)N1 (stereo not drawn)	none
O=C(CSc1nnc(-c2ccccc2Cl)o1)N1CCCCC1	none
Cn1nc(C(F)(F)F)c(/C=N/OCc2c(Cl)cccc2Cl)c1Cl	CYP2C19 inhib 52.4, CYP2C9 inhib 79.6
